Values joined by “and” are separate entries in the source; they are usually repeats but may differ in a detail not shown here. Equal entries are not always repeated. The whole screen tested about 16,000 compounds, of which about 4,000 (25%) were called active. About 26% were inconclusive and are not listed. The list is a sample of the results. Values without a mark were called inactive. Calls come from the whole dose curve; as a rule, active = well fitted curve in the direction sought with a large enough effect; inconclusive = small, poorly fitted or top-dose-only effect, or effect the other way; inactive = no such curve, though single readings can be large or run the other way.
Each molecule was assayed against Cytochrome P450 2C9 (Homo sapiens) (UniProt P11712) (assay: Cytochrome panel assay with activity outcomes). Conditions: recombinant CYP, pro-luciferin dealkylation, luminescence, p450-cyp2c9; series mostly up to 57.1 µM.
% is set by controls: 0 for no effect and ±100 for the full control effect.

Chain of Cytochrome P450 2C9 (Homo sapiens) (P11712 whole entry, looked up): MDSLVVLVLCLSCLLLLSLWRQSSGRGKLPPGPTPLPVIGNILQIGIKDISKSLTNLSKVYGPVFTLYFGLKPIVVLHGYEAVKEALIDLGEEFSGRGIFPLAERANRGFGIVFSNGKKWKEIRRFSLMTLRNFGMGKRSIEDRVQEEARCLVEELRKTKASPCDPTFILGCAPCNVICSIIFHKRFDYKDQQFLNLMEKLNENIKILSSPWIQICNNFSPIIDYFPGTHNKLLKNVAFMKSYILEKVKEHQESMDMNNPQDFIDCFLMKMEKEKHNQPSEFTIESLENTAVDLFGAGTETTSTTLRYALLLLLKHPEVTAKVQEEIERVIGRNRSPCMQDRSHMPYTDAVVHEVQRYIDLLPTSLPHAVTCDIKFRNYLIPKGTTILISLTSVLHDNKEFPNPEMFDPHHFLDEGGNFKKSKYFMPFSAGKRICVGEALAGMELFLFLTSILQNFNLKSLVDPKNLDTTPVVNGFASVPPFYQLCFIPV

| Structure (SMILES) | AC50 | activity, negative = inhibition |
| --- | --- | --- |
| OCCN(CCO)c1ncnc2nc[nH]c12 |  | 5.61% [at 11.4 µM] |
| O=C(c1[nH]o[n+](=O)c1C(=O)c1csc2ccccc12)c1csc2ccccc12 | 1.58 µM (active) |  |
| Cc1ccc2c(c1)N[C@H](c1ccc(C(=O)O)cc1)c1cccn1-2 |  | -25.1% [at 11.4 µM] |
| COC(=O)C/C=C\[C@@H](C)[C@@H](/C=N\O[C@@H](C)c1cn([C@H](CO)Cc2ccccc2)nn1)OC |  | -11.4% [at 11.4 µM] and -9% [at 11.4 µM] |
| N#Cc1ccccc1-c1cncnc1NCc1cccnc1 |  | 12.7% [at 2.29 µM] |
| CN1CCC(=C2c3ccccc3Sc3ccccc32)CC1 | inactive |  |
| C=CCNC(=O)CC(=O)N/N=C/c1cccc(Br)c1 | inactive |  |
| Cc1cccc(NC(=O)C2(c3ccc([N+](=O)[O-])cc3)CCCC2)c1 | 20 µM (active) |  |
| Nc1nc(C(=O)O)c(N=Nc2ccccc2)c(=O)[nH]1 |  | -0.919% [at 11.4 µM] |
| CC(C)OC(=O)CN1CCN(C2c3ccccc3-c3ccccc32)CC1 | 14.1 µM (active) |  |
| S=C1SCN(C2CCCCCCCCCCC2)CN1C1CCCCCCCCCCC1 |  | -14.2% [at 11.4 µM] |
| Cc1cc(C)c2cc(CN(Cc3nnnn3Cc3ccc(F)cc3)C3CCCC3)c(=O)[nH]c2c1 | 7.08 µM (active) |  |
| COc1ccc(/C(O)=C2/C(=O)C(=O)N(CCN3CCOCC3)C2c2ccc(C)cc2)cc1 (configuration not stated) | inactive |  |
| O=C(c1ccco1)N1CCC2(CC1)CCN(c1ccc(-c3ccccc3)cc1)CC2 | inactive |  |
| Cc1cc(C(=O)NNC(=S)NC(C)c2ccccc2)c2ccccc2n1 (configuration not stated) | 3.16 µM (active) |  |
| CC(C)=NO[C@@H](C)CN1CCCCc2nc(C)c(C)cc21 |  | 19.8% [at 11.4 µM] |
| CCc1cc2c(nc1CC)CCN(CC/C(C)=N/OC[C@@H](C)[C@H](OCc1ccccc1)C(C)C)C2 |  | -5.74% [at 11.4 µM] |
| Cc1ccc(CN2CC34C=CC(O3)C(C(=O)NCc3ccco3)C4C2=O)cc1 (configuration not stated) | inactive |  |
| COC(=O)c1ccc(C(=O)OC)c(NC(=S)N2CCN(c3ccccc3)CC2)c1 | 6.31 µM (active) |  |
| N#Cc1c(SCC(N)=O)nsc1SCc1ccccc1Cl | 11.2 µM (active) |  |
| Cc1noc(C)c1-c1cncnc1NC1CC1 |  | 4.67% [at 2.29 µM] |
| CC(C)=CCNc1ncnc2nc[nH]c12 |  | -9.02% [at 11.4 µM] |
| COc1ccc2[nH]cc(C=O)c2c1 | inactive |  |
| O=C(Nc1ccccc1N1CCN(C(=O)c2ccccc2)CC1)c1cc(Br)ccc1Cl | 2.51 µM (active) |  |
| Cc1cc2ccc(OC(=O)c3ccc(N=C(N)N)cc3)cc2oc1=O |  | 3.7% [at 11.4 µM] |
| CCOc1ccccc1NC(=O)CCC(=O)O | inactive |  |

| Structure (SMILES) | AC50 | activity, negative = inhibition |
| --- | --- | --- |
| CCOC(=O)Cc1csc(NS(=O)(=O)c2ccccc2)n1 | 5.01 µM (active) |  |
| CCC(=O)Nc1nonc1-c1nc2ccccc2n1N(C(=O)CC)C(=O)CC | 10 µM (active) |  |
| O=C1NCC2=C1C(c1ccc(Br)cc1)Nc1ccccc1N2 (configuration not stated) | 8.91 µM (active) |  |
| COC(=O)[C@@H]1CC[C@H](C)[C@@H](c2ccc(C)cc2)N1C(=O)c1ccc(/C=N\O[C@@H](C)c2cn([C@H](CO)Cc3ccccc3)nn2)cc1 | 3.16 µM (active) and 2.51 µM (active) |  |
| COc1ccc(C2C(=O)N(C3CCCCCC3)CC(=O)N2Cc2ccccc2)cc1OC (configuration not stated) | 12.6 µM (active) |  |
| Cc1ccc(SCc2ccc(C(=O)NCc3ccncc3)cc2)cc1 | 0.0126 µM (active) |  |
| CCOc1ccc(-c2nnc(-c3ccncc3)o2)cc1 | 12.6 µM (active) |  |
| CCOC(=O)CCN1C(=O)[C@H]2[C@H]3[C@H](O)[C@H](O)C/C(=N/OC/C=C(\C)CCC=C(C)C)[C@@H]3CC[C@@H]2C1=O |  | 7.78% [at 11.4 µM] |
| CCOc1cccc(C2C(C(=O)c3ccc(C)o3)=C(O)C(=O)N2Cc2ccncc2)c1 (configuration not stated) | 12.6 µM (active) |  |
| CCCCc1nc(SCC(=O)Nc2ncccn2)n[nH]1 | inactive |  |
| N#Cc1cccc(-c2nccc(NCc3cccnc3)n2)c1 |  | -11.5% [at 2.29 µM] |
| Cc1ccc(Sc2nc(-c3ccccc3)ccc2C#N)cc1 | 7.94 µM (active) |  |
| [O-][N+]1(CC[N+]2([O-])CCCCC2)CCCCC1 |  | -6.33% [at 11.4 µM] |
| C(=N/Nc1nnc2c(n1)[nH]c1ccccc12)/c1cccnc1 |  | -16.8% [at 11.4 µM] |
| CNc1ncncc1-c1ccccc1C(F)(F)F |  | 4.51% [at 2.29 µM] |
| CC(=O)NCCNc1cc(-c2ccccc2C(F)(F)F)ncn1 |  | -3.9% [at 2.29 µM] |
| Cc1ccccc1-c1nc(N2CCN(C)CC2)c2ccccc2n1 |  | 5.44% [at 2.29 µM] |
| CCN(CC)S(=O)(=O)N1CCC(C(=O)NCc2ccc(C)cc2)CC1 | inactive |  |
| CS(=O)(=O)Nc1cccc(-c2nccc(Nc3ccc(F)cc3)n2)c1 |  | 18.7% [at 2.29 µM] |
| CC(C)c1cccc2cc3c(nc12)-c1cccc(=O)n1C3 | inactive |  |
| CC(=O)OC[C@@H]1O[C@H](CCON=C(C)C)C=C[C@@H]1OC(C)=O |  | 3.94% [at 11.4 µM] |
| COc1cc(C2C(=O)N(C3CCCC3)CC(=O)N2Cc2ccco2)ccc1OC(C)C (configuration not stated) | 10 µM (active) |  |
| O/N=C/c1ccccc1OCc1ccc(Cl)cc1 | 4.47 µM (active) |  |
| Nc1nc(N)nc(CC(=O)O)n1 |  | -0.0515% [at 11.4 µM] |
| COn1c(SCc2cccc(Cl)c2)nc2ccccc2c1=O | 1.78 µM (active) |  |
| COc1ccc(-c2cc(C3CCN(c4cc(Cl)nc(N)n4)CC3)[nH]n2)cc1 | 14.1 µM (active) |  |

| Structure (SMILES) | AC50 | activity, negative = inhibition |
| --- | --- | --- |
| CN1[C@@H]2CC[C@H]1CC(OC(=O)c1c[nH]c3ccccc13)C2 (some centres not stated) | inactive |  |
| CSc1ccccc1NC(=O)CSCc1ccc(C)cc1 | 10 µM (active) |  |
| CC[C@@H]1OC(=O)[C@H](C)[C@H](O[C@@H]2C[C@](C)(OC)[C@H](O)[C@H](C)O2)[C@H](C)[C@H](O[C@@H]2O[C@@H](C)C[C@@H](N(C)C)[C@@H]2O)[C@](C)(O)C[C@H](C)[C@@H]2N[C@H](COCCOC)O[C@H]([C@@H]2C)[C@]1(C)O | inactive |  |
| COc1ccc(NC(=O)C23CC4CC(C2)CC(n2cnc(Br)n2)(C4)C3)c(C)c1 | inactive |  |
| CCOC(=O)c1[nH]c(C)c(/C(O)=C2\C(=O)C(=O)N(CCN3CCOCC3)C2c2cccs2)c1C (configuration not stated) | inactive |  |
| O=C(O)CN(CCN(CC(=O)O)CC(=O)O)CCN(CC(=O)O)CC(=O)O | inactive |  |
| COc1ccc([C@@H]2Sc3ccccc3N(CCN(C)C)C(=O)[C@@H]2OC(C)=O)cc1 | inactive |  |
| Cc1ccc(C(=O)C(OC(=O)COc2ccccc2C)c2ccccc2)cc1 (configuration not stated) | 15.8 µM (active) |  |
| CC(=O)c1ccc(-n2c(CCC(=O)O)ccc2-c2cccs2)cc1 | 14.1 µM (active) |  |
| COc1ccccc1-c1cncnc1N1CCN(C)CC1 |  | 3.41% [at 2.29 µM] |
| O=c1cnc2cnc(N3CCOCC3)nc2n1CCc1ccccc1 | 10 µM (active) |  |
| COC(=O)[C@@]1(Cc2ccccc2)[C@H]2c3cc(C(=O)N4CCCC4)[nH]c3C[C@H]2CN1C(=O)c1ccccc1 | 0.794 µM (active) |  |
| CC(C(=O)Nc1cccnc1)N1C(=O)C2C3C=CC(C3)C2C1=O (configuration not stated) | inactive |  |
| C[C@H]1/C=C\CC(=O)OC[C@H](C)C(=O)N2CCC[C@@H]2C(=O)OC1 |  | 4.32% [at 11.4 µM] |
| O=C(Nc1cccc(F)c1)N1CC[C@@]2(CCCN(C(=O)c3cc(C(F)(F)F)cc(C(F)(F)F)c3)C2)C1 | inactive |  |
| COCCNC(=O)CSc1nc2cc(OC)c(OC)cc2c(=O)n1Cc1ccco1 | 2.24 µM (active) |  |
| Cc1ccc(-c2nnc(N(C)C(=O)c3cccnc3)s2)cc1 | 1.41 µM (active) |  |
| COc1ccccc1CN1CCCC2(CCNCC2)C1 | inactive |  |
| CC1(C)CC(NCc2ccc3c(c2)OCO3)CCO1 (configuration not stated) | inactive |  |
| C[C@H](Nc1ncnc2sc3c(c12)CCC3)C(=O)O | inactive |  |
| COC(=O)[C@H]1C[C@@H]1[C@H](NC(=O)c1cnccn1)c1ccccc1 | inactive |  |
| Cc1cc(Cc2c(C)c(C)c(Cc3cc(C)cc(C(C)(C)C)c3O)c(C)c2C)c(O)c(C(C)(C)C)c1 |  | 9.35% [at 11.4 µM] |
| COc1cccc(-c2cc(NCc3cnc(C)cn3)ncn2)c1 |  | 6.07% [at 2.29 µM] |
| COC(=O)[C@@H]1C[C@H]1[C@@H](NC(=O)c1cnccn1)c1ccccc1 | inactive |  |
| Cn1cc(-c2nc3cnc(N4CCNCC4)nc3n(Cc3ccc(F)cc3)c2=O)c2ccccc21 | 10 µM (active) |  |

— PubChem BioAssay AID1851 (National Center for Advancing Translational Sciences (NCATS), 2009)
